From PubChem
In the library only some 2.3% were active in any assay of this set; here they are far more common.
VDR inhibitor – Inhibitors of the vitamin D receptor (VDR): qHTS. VDR-SRC2-3 peptide fluorescence polarization, 2 h. AID 504847, 2011. 400,000 tested, 0.93% active. Potency, µM, for inactives: max response, negative = inhibition, most hits filed as inhibitors; note: potency is the fitted concentration of half-maximal effect; % is set by controls: 0 for no effect and ±100 for the full control effect
Target sequence (P11473 whole entry, looked up): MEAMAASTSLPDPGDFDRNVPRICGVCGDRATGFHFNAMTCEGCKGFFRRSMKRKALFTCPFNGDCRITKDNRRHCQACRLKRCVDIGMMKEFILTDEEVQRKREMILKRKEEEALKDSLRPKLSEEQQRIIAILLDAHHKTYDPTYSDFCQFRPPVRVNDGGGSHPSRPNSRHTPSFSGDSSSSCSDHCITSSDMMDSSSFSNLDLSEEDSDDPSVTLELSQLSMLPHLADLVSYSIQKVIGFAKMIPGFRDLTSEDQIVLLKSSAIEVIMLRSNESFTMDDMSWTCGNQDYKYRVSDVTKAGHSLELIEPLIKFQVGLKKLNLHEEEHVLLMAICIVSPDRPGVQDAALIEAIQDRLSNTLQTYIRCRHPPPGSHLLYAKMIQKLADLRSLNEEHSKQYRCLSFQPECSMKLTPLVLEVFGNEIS
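After 23 nl compound addition and a short centrifugation, plates sat for 2 hours at ambient temperature; polarization of fluorescence then indicated loss of VDR binding to peptide SRC2-3.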
KDM4E inh – qHTS Assay for Inhibitors of Human Jumonji Domain Containing 2E (JMJD2E); JMJD2E catalytic domain, FDH-coupled NADH fluorescence (FDH is formaldehyde dehydrogenase); Potency, µM (series often up to 57.1 µM), for inactives: at the highest dose activity change, negative = inhibition, usual class: inhibitors; Lysine-specific demethylase 4E (Homo sapiens), B2RXH2; 230,000 tested, 1.6% active; AID 2147, 2009; active = well fitted inhibition curve with a large enough effect, not every such curve was filed as active; inconclusive = small, poorly fitted or top-dose-only effect, or another doubt; inactive = no such curve, though single readings can be large or run the other way;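 note: potency is the fitted concentration of half-maximal effect; 0% = wells with enzyme and -100% = buffer wells without enzyme; nearly all actives have a fitted effect of over 50% in size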
HttQ103 aggreg – qHTS Multiplex Assay to Identify Dual Action Probes in a Cell Model of Huntington: Aggregate Formation (GFP); Potency, µM (doses to about 46.1 µM), without a hit: at the highest dose activity change, negative = inhibition, hits mostly inhibitors; AID 1688, 2009; PC12 HttQ103-GFP aggregates, Acumen cytometry, 40 h; 220,000 tested, 1.1% active; note: potency is the fitted concentration of half-maximal effect; % is set by controls: 0 for no effect and ±100 for the full control effect; nearly all actives have a fitted effect of over 60% in size
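Using laser scanning cytometry, GFP-positive aggregates were counted after lysis of PC12 cells induced with 100 nM tebufenozide to express HTT exon 1 Q103–GFP. Compounds were tested in titration.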
RGS12 GoLoco inh – qHTS Assay for Inhibitors of RGS12 GoLoco Motif Activity (Red Fluorophore) | Potency, µM (highest dose often 61.6 µM), for inactives: top-dose activity, negative = inhibition, actives largely listed as inhibitors | Gai1:RGS12 GoLoco peptide FP, rhodamine, 10 min | 230,000 tested, 0.44% active | AID 880, 2007 | Guanine nucleotide-binding protein G(i) subunit alpha-1 (Homo sapiens), P63096; active = well fitted inhibition curve with a large enough effect, not every such curve was filed as active; inactive = no such curve, though single readings can be large or run the other way; note: potency is the fitted concentration of half-maximal effect; % is set by controls: 0 for no effect and ±100 for the full control effect; nearly all actives have a fitted effect of over 30% in size
FBPA coupling cs – qHTS Assay for Inhibitors of Fructose-1,6-bisphosphate Aldolase from Giardia Lamblia: Coupling assay counterscreen. activity change, negative = inhibition, % at 58.2 µM, hits read low. 290,000 tested, 0.67% active. coupling enzyme system counterscreen, AmpLite Red fluorescence; in the data active = activity change below about -30%; note: % is set by controls: 0 for no effect and ±100 for the full control effect
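Compounds tested against the coupling enzymes alone at 57.5 uM final; readout was AmpLite Red fluorescence (525/598 nm) after 20 min at RT.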
HTT cytoprotect – qHTS Multiplex Assay to Identify Dual Action Probes in a Cell Model of Huntington: Cytoprotection (ATP). Potency, µM (series often up to 56.4 µM), without a hit: cytoprotection (ATP increase), hits mostly activators. 230,000 tested, 0.14% active. AID 1471, 2008. PC12 HTT-Q103 induced, cytoprotection, ATP luminescence, 40 h; note: potency is the fitted concentration of half-maximal effect; % of control where 0% means no effect; nearly all actives have a fitted effect of over 45% in size
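Cells were plated at 1500 per well in phenol red-free DMEM with 5% equine and 5% calf serum. Tebufenozide (100 nM final) and compounds were added, then ATPlite reagent, and luminescence was read.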
USP1 UbRho – Inhibitors of USP1/UAF1: Hit Validation in Primary Assay. shares compounds with VDR inhibitor. Ub-Rhodamine cleavage, fluorescence kinetic read. Potency, µM (top dose mostly 114 µM), without a hit: at the top dose activity change, negative = inhibition, most hits filed as inhibitors. 50 tested, 50% active
VDR inh confirm – qHTS for Inhibitors of the vitamin D receptor (VDR): Hit Validation in Primary Screen. shares compounds with VDR inhibitor. VDR-coactivator inhibition assay, qHTS confirmation. Potency, µM, hits mostly inhibitors. 840 tested, 89% active. AID 602199, 2012; note: potency is the fitted concentration of half-maximal effect
VDR FP fluor – qHTS for Inhibitors of the vitamin D receptor (VDR): Hit Validation using a Fluorescein Assay; 840 tested, 48% active; AID 602200, 2012; shares compounds with VDR inhibitor; Potency, µM (doses to about 57.1 µM), for the others: at the highest dose activity change, negative = inhibition, usual class: inhibitors; VDR-coactivator binding, fluorescein fluorescence polarization; note: potency is the fitted concentration of half-maximal effect
VDR bla – qHTS for Inhibitors of the vitamin D receptor (VDR): Hit Validation using a Beta-Lactamase Assay; shares compounds with VDR inhibitor; VDR beta-lactamase reporter cells, FRET ratio; cells co-treated with VDR agonist LG190178; Potency, µM (titrated, usually from 46.1 µM), for inactives: at the highest dose activity change, negative = inhibition, actives largely listed as inhibitors; 840 tested, 23% active; AID 602202, 2012; note: potency is the fitted concentration of half-maximal effect; % is set by controls: 0 for no effect and ±100 for the full control effect
VDR viability – qHTS for Inhibitors of the vitamin D receptor (VDR): Hit Validation using a Cytotoxicity Assay; 840 tested, 18% active; Potency, µM (top dose mostly 48.3 µM), inactives show at the highest dose activity change, negative = cytotoxicity, usual class: cytotoxic; AID 602204, 2012; shares compounds with VDR inhibitor; cytotoxicity counter-screen, cell viability, qHTS;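 note: potency is the fitted concentration of half-maximal effect; plate controls were DMSO for no effect and high-concentration cycloheximide for full effect; nearly all actives have a fitted effect of over 75% in size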
Active calls of the source: *; ? = inconclusive; / = no result given; [ ] = dose if it differs, or a comment. Unless noted, calls come from the whole dose curve; as a rule, active = well fitted curve in the direction sought with a large enough effect; inconclusive = small, poorly fitted or top-dose-only effect, or another doubt; inactive = no such curve, though single readings can be large; an effect the other way counts as inactive or inconclusive.

SMILES	VDR inhibitor	KDM4E inh	HttQ103 aggreg	RGS12 GoLoco inh	FBPA coupling cs	HTT cytoprotect	VDR inh confirm	VDR FP fluor	VDR bla	VDR viability	others
COc1ccc2c(c1O)-c1ccccc1CCN(C)C2	-9.8%	-9.6%	2.4%[9.22 µM]	-0.2%	1.9	-2.5%[10 µM]	/	/	/	/
COc1ccc(SCC(Cc2ccccc2)N2CCN(CC(C)C)CCC2=O)cc1 (stereo unspecified)	?	/	/	/	6.2	/	7.94*	?	4.3%	23.5%
O=C(Cc1ccccc1Cl)NC1(O)C(=O)c2ccccc2C1=O	50.1µM*	-3.0%	-17.5%[9.22 µM]	1.9%	-6.0	-10.5%[10 µM]	10.6*	-17.2%	8.1%	4.1%
CN1C(=O)/C(=C/c2cccc([N+](=O)[O-])c2)C(=O)N1c1ccccc1	31.6µM*	/	/	/	-0.5	/	13.4*	?	-7.0%	-3.1%
CCOc1ccc(CCNC(=O)CSc2nnnn2-c2ccccc2Cl)cc1OCC	14.3%	/	/	/	/	/	/	/	/	/
c1ccc(CCc2nn3c(Cn4cnc5ccccc54)nnc3s2)cc1	?	-3.9%	-28.7%	-2.7%	2.2	6.9%	22.4*	20µM*	-3.1%	-9.0%
COc1ccc(NC(=O)c2oc3ccccc3c2NC(=O)Cc2coc3c(C)c(C)ccc23)cc1	7.6%	/	/	/	/	/	/	/	/	/
Nc1ccc(-c2nc3ccc(-c4nc5ccc(N)cc5[nH]4)cc3[nH]2)cc1	1.9%	?	/	16.1%	0.6	-43.9%	/	/	/	/	USP1 UbRho=?
CN(c1ccc(C(=O)Nc2ccc(Cl)cn2)cc1)S(=O)(=O)c1ccccc1	7.0%	?	?	3.0%	-13.5	7.5%[10 µM]	/	/	/	/
Cc1ccccc1C(=O)NCCCNC(=O)c1ccccn1	-4.5%	/	/	/	-0.5	/	/	/	/	/
O=C1CCCC2=C1C1(O)C(=O)c3ccccc3C1(O)O2 (stereo unspecified)	?	-4.9%	-10.4%	-1.6%	-6.2	-8.3%[10 µM]	2.51*	2.24µM*	9.1%	11.9%
CCS(=O)(=O)c1ncc(Cl)c(C(=O)N2CCN(c3cccc(Cl)c3)CC2)n1	8.91µM*	/	/	/	/	/	2.82*	2.82µM*	2.91µM*	9.47µM*
